{"source": "the supplement of paper PMC6555819", "data": [{"test_system": "LXRa homodimer (NR concentration 270 nM)", "assay": "PBM binding z-score (relative to random genomic background probes); higher = stronger binding; sequences stand for … in GC…GCGATTGACAGCGTAGAATGAAGG", "outline": "(§1)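 Regression normalization was applied to scanned fluorescence from custom Agilent 4×180K protein-binding microarrays. Before scanning, arrays were incubated 1 h with ligand-free nuclear receptor dimers, and binding was detected with antibodies against each partner (one per run). Binding z-scores use the random background probes as reference.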", "values": [{"sequence": "TCTTGTAGATCAAGCAGGTTAATAAAGCCTGAGT", "PBM binding z-score": -0.263}, {"sequence": "CCAGACAGGTGAAAGGTACCTCAGTCTGGTACGC", "PBM binding z-score": -0.338}, {"sequence": "CGTCCAAGGGCATAGGAGGTCAGTGAAGACAGAT", "PBM binding z-score": 1.32}, {"sequence": "CAAACTAGGTCACGATAGGTCAAAGTCGAATGAC", "PBM binding z-score": 5.31}, {"sequence": "TCTCGGAGGACACCAAGGTCAGAGCTTTCCAGAG", "PBM binding z-score": 0.191}, {"sequence": "TCATATAGGTAAAGGTGAAAGGCGAACGATATGA", "PBM binding z-score": -0.0796}, {"sequence": "CGAACGAGGGCATGAGTTGATCGCAAATGCCGAT", "PBM binding z-score": -0.273}, {"sequence": "GCTCCTAGGTCAACTGATGGTCAGCTAAAGCTCG", "PBM binding z-score": 0.561}, {"sequence": "AGTCAAAGTTCATCTAGCTAACGTAAGATATGCT", "PBM binding z-score": 4.89}, {"sequence": "TTTCCAAGGTGAGCTGAGGTCGTTGATCCAACTC", "PBM binding z-score": -0.117}, {"sequence": "CCTAGCAGGCCAATCTGGGTTACTCAAGGCTTGA", "PBM binding z-score": -0.681}, {"sequence": "TCTGCTAGGTCAGTAGGTCAGCTAACGAGCTGCC", "PBM binding z-score": 0.12}, {"sequence": "CGTCCAAGGTCAAGGACAGTGAAAGAGACTCGAA", "PBM binding z-score": 0.198}, {"sequence": "CTCAAAAGGTCGTGCTCAGGTGAGTATACCAAAC", "PBM binding z-score": 0.165}, {"sequence": "ACTAGAAGGCCAAGTTTGGGTCACTCAAACAAAG", "PBM binding z-score": -0.0475}, {"sequence": "GCAGACAGGTGAGACGCAGGTAACTCAGGGTGGC", "PBM binding z-score": -0.774}, {"sequence": "ACTAGCAGGCCAAGGGTCAATCAAGATTAGTCCG", "PBM binding z-score": 0.134}, {"sequence": "AGTGAAAGTTCATCTAGGTAACGTAAGATATGCT", "PBM binding z-score": 5.06}, {"sequence": "CAAACTAGGTCACAGGAAGGTCAAAGTCCGCATG", "PBM binding z-score": 4.15}, {"sequence": "CGTCCAACGTCAATGCTAGGTCAGTGAAAGCATT", "PBM binding z-score": 0.545}, {"sequence": "AATGCAGGGTCACTAGGCCAGAGTAGGTACGAAT", "PBM binding z-score": 0.0121}, {"sequence": "ACTGACAGGTGAGTGAAGGTAACTCAGCTGGACG", "PBM binding z-score": -0.418}, {"sequence": "ACTATTAGTCGACTTAGGGCAACCGATACGACGC", "PBM binding z-score": -0.355}, {"sequence": "TCATATAGGTAAATGCTAAGTGAAAGTCCGATCT", "PBM binding z-score": 0.284}, {"sequence": "CCTCGGAGGACGACAGGAGGTCAGAGCTGCCAGA", "PBM binding z-score": 0.305}, {"sequence": "CCGACTGAGGCAAGGTTACCATAACGCACAGCCA", "PBM binding z-score": -0.295}, {"sequence": "TTACCAAGGTGAAAGGTCGTCGATGCACGCCTTG", "PBM binding z-score": 0.0373}, {"sequence": "CGAACTAAGTCAAGGACAGTGAATCTCCGCACGC", "PBM binding z-score": -0.211}, {"sequence": "CGTCTAAGGTCAGAGAGGTCAGTGAATGCCGAGT", "PBM binding z-score": 3.47}, {"sequence": "TGAATGAGGTGATAAGATCAGGGAACGTTGCAAA", "PBM binding z-score": -0.391}, {"sequence": "CCTAGCAGGCCAGGGTCACTGAAGCATTTCGCTT", "PBM binding z-score": -0.679}, {"sequence": "TTATATAGGTAAACAGGTGAAAGTCCGTAAGTTA", "PBM binding z-score": 0.481}, {"sequence": "TAGCCTAGGTCCGATCGGGCCAGTATACGCTATA", "PBM binding z-score": -0.978}, {"sequence": "AGAACGAGGGCAGGCTGAGTTGATAGCAGAGTAG", "PBM binding z-score": -0.661}, {"sequence": "GCTTACGGGTCAAAGATTATAGCATGAATAGAAT", "PBM binding z-score": -0.0414}, {"sequence": "TCTAGCAGGCCACAGGGTCACTCAAGAGGTACGG", "PBM binding z-score": -0.338}, {"sequence": "TAGCCTAGGTCACTGGGCCAGTATAGTACGCATC", "PBM binding z-score": -0.331}, {"sequence": "TTACCAAGATGAAGGTCGTTGATCCCTCTGTAGA", "PBM binding z-score": -0.0555}, {"sequence": "GATATAGGGTCAAGGCCAGAGTACGCGTATTGAT", "PBM binding z-score": 0.271}, {"sequence": "GCGAATGGGGCAAAGCAGGTTACCATAAGGTTGG", "PBM binding z-score": -0.483}]}, {"test_system": "LXRb:RXRa (NR concentration 270 nM, RXRa partner concentration 90 nM)", "assay": "PBM binding z-score (relative to random genomic background probes); higher = stronger binding; sequences stand for … in GC…GCGATTGACAGCGTAGAATGAAGG", "outline": "as §1", "values": [{"sequence": "TCTTGTAGATCAAGCAGGTTAATAAAGCCTGAGT", "PBM binding z-score": 0.262}, {"sequence": "CCAGACAGGTGAAAGGTACCTCAGTCTGGTACGC", "PBM binding z-score": 0.286}, {"sequence": "CGTCCAAGGGCATAGGAGGTCAGTGAAGACAGAT", "PBM binding z-score": 2.56}, {"sequence": "CAAACTAGGTCACGATAGGTCAAAGTCGAATGAC", "PBM binding z-score": 6.9}, {"sequence": "TCTCGGAGGACACCAAGGTCAGAGCTTTCCAGAG", "PBM binding z-score": 1.09}, {"sequence": "TCATATAGGTAAAGGTGAAAGGCGAACGATATGA", "PBM binding z-score": 1.17}, {"sequence": "CGAACGAGGGCATGAGTTGATCGCAAATGCCGAT", "PBM binding z-score": 0.109}, {"sequence": "GCTCCTAGGTCAACTGATGGTCAGCTAAAGCTCG", "PBM binding z-score": 3.01}, {"sequence": "AGTCAAAGTTCATCTAGCTAACGTAAGATATGCT", "PBM binding z-score": 3.8}, {"sequence": "TTTCCAAGGTGAGCTGAGGTCGTTGATCCAACTC", "PBM binding z-score": 0.979}, {"sequence": "CCTAGCAGGCCAATCTGGGTTACTCAAGGCTTGA", "PBM binding z-score": -0.364}, {"sequence": "TCTGCTAGGTCAGTAGGTCAGCTAACGAGCTGCC", "PBM binding z-score": 1.18}, {"sequence": "CGTCCAAGGTCAAGGACAGTGAAAGAGACTCGAA", "PBM binding z-score": 3.81}, {"sequence": "CTCAAAAGGTCGTGCTCAGGTGAGTATACCAAAC", "PBM binding z-score": 3.42}, {"sequence": "ACTAGAAGGCCAAGTTTGGGTCACTCAAACAAAG", "PBM binding z-score": 0.902}, {"sequence": "GCAGACAGGTGAGACGCAGGTAACTCAGGGTGGC", "PBM binding z-score": -0.355}, {"sequence": "ACTAGCAGGCCAAGGGTCAATCAAGATTAGTCCG", "PBM binding z-score": 2.96}, {"sequence": "AGTGAAAGTTCATCTAGGTAACGTAAGATATGCT", "PBM binding z-score": 3.56}, {"sequence": "CAAACTAGGTCACAGGAAGGTCAAAGTCCGCATG", "PBM binding z-score": 4.78}, {"sequence": "CGTCCAACGTCAATGCTAGGTCAGTGAAAGCATT", "PBM binding z-score": 0.323}, {"sequence": "AATGCAGGGTCACTAGGCCAGAGTAGGTACGAAT", "PBM binding z-score": 3.54}, {"sequence": "ACTGACAGGTGAGTGAAGGTAACTCAGCTGGACG", "PBM binding z-score": -0.453}, {"sequence": "ACTATTAGTCGACTTAGGGCAACCGATACGACGC", "PBM binding z-score": -0.374}, {"sequence": "TCATATAGGTAAATGCTAAGTGAAAGTCCGATCT", "PBM binding z-score": 0.773}, {"sequence": "CCTCGGAGGACGACAGGAGGTCAGAGCTGCCAGA", "PBM binding z-score": 1.13}, {"sequence": "CCGACTGAGGCAAGGTTACCATAACGCACAGCCA", "PBM binding z-score": 0.593}, {"sequence": "TTACCAAGGTGAAAGGTCGTCGATGCACGCCTTG", "PBM binding z-score": 2.77}, {"sequence": "CGAACTAAGTCAAGGACAGTGAATCTCCGCACGC", "PBM binding z-score": -0.441}, {"sequence": "CGTCTAAGGTCAGAGAGGTCAGTGAATGCCGAGT", "PBM binding z-score": 5.03}, {"sequence": "TGAATGAGGTGATAAGATCAGGGAACGTTGCAAA", "PBM binding z-score": -0.155}, {"sequence": "CCTAGCAGGCCAGGGTCACTGAAGCATTTCGCTT", "PBM binding z-score": 2.1}, {"sequence": "TTATATAGGTAAACAGGTGAAAGTCCGTAAGTTA", "PBM binding z-score": 0.738}, {"sequence": "TAGCCTAGGTCCGATCGGGCCAGTATACGCTATA", "PBM binding z-score": -1.3}, {"sequence": "AGAACGAGGGCAGGCTGAGTTGATAGCAGAGTAG", "PBM binding z-score": -0.676}, {"sequence": "GCTTACGGGTCAAAGATTATAGCATGAATAGAAT", "PBM binding z-score": 3.8}, {"sequence": "TCTAGCAGGCCACAGGGTCACTCAAGAGGTACGG", "PBM binding z-score": 1.82}, {"sequence": "TAGCCTAGGTCACTGGGCCAGTATAGTACGCATC", "PBM binding z-score": 1.92}, {"sequence": "TTACCAAGATGAAGGTCGTTGATCCCTCTGTAGA", "PBM binding z-score": 1.48}, {"sequence": "GATATAGGGTCAAGGCCAGAGTACGCGTATTGAT", "PBM binding z-score": 3.91}, {"sequence": "GCGAATGGGGCAAAGCAGGTTACCATAAGGTTGG", "PBM binding z-score": 0.474}]}]}
